Screening data deposited in PubChem by several laboratories.
In the library only some 13% were active in any assay of this set; here they are far more common.
WT yeast gro inh: growth inhibition of WT yeast, mitochondrial fusion screen. mitochondrial fusion phenotypic screen, WT strain. inhibition, % at 10 µM. actives 2.1% (n = 190,000); in the data active = inhibition above about 58%; tested in S. cerevisiae
RAM network inh: yeast RAM network inhibition | S. cerevisiae dse1pr::URA3 reporter, 5-FOA growth OD615, 2 d; analog-sensitive cbk1-as2 kinase mutant strain | inhibition, % at 50 µM | actives 1.8% (n = 190,000) | AID 868;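 active = inhibition above a set limit, 3 SD over mean compound inhibition, cut at about 8.4% in these data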;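 also: 0% = DMSO-only wells with no growth and 100% = 10 µM 1-NA-PP1 full growth; inhibition rescues growth on 5-FOA so higher OD means more RAM inhibition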
Lmaj promast: inhibitors of Leishmania major promastigote growth; Leishmania major promastigotes, resazurin fluorescence viability; inhibition, % at 10 µM; actives 9% (n = 200,000); AID 1063; in the data active = inhibition above about 50%;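 also: promastigotes grown with compound for 44 hours at 28 °C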
CHOP inh: blocks CHOP induction under ER stress; inhibition, % at 10 µM; CHO-K1 CHOP-promoter luciferase, tunicamycin-induced, 15-18 h; AID 2732; actives 3.8% (n = 220,000);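 active = compounds that reduced the stress-induced luciferase reporter signal by more than about 70% of percent inhibition, limit read from the data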;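 also: 0% = tunicamycin plus vehicle and 100% = wells without tunicamycin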
Numbers without * were called inactive; / = no result shown.

SMILES	WT yeast gro inh	RAM network inh	Lmaj promast	CHOP inh
COC(=O)c1ccc(/C=C(\C#N)C(=O)NC(C)c2ccccc2)cc1 (configuration not stated)	40	4	99*	-8
Cn1c(=O)c2[nH]c(-c3ccc(S(=O)(=O)O)cc3)nc2n(C)c1=O	/	/	/	-47
Nc1nc(-c2ccccc2)c(C(=O)Nc2ccccc2)s1	6	0	-4	-5
CC(C)(C)n1[nH]c2c3c(ccc2c1=O)C(=O)c1ccccc1C3=O	/	1	95*	55
COc1ccc(-n2c(C)cc(/C=N/Nc3nnc(C)n3N)c2C)cc1	0	0	14	11
C/C(N)=C(/C#N)C(=O)COC(=O)CC12CC3CC(CC(C3)C1)C2	18	1	97*	60
COP(=O)(OC)c1nc(-c2cccc3ccccc23)oc1N1CCCCC1	28	-1	41	26
COC(=O)c1sccc1NC(=O)CSc1cccc(Cl)c1Cl	-13	8.7*	2	51
CCCCCC(=O)N/N=C(\C)c1ccc(N2CCCCC2)cc1	-4	1	-7	76*
Cc1cc2c(cc1C)-c1nnc(-c3ccc4ccccc4n3)n1C(C)(C)C2	1	1	47	-16
O=c1c2ccccc2n2c(-c3ccc(F)cc3)nnc2n1Cc1ccccc1	-13	5	56*	18
Cn1ccnc1SCC(=O)c1ccc(Br)cc1	67*	0	-3	4
CCOC(=O)c1sc(NC(=O)c2cc(-c3ccccc3C)nc3ccccc23)c(C#N)c1C	18	1	1	72*
Cc1cccc(NC(=O)CN2C(=O)N/C(=C/c3ccc(C)s3)C2=O)c1	1	2	-3	92*
c1ccc(C(c2ccccc2)N2CCN(C(c3ccccn3)c3nnnn3C3CCCC3)CC2)cc1 (configuration not stated)	14	-1	57*	32
COc1ccc(N=C2C(=O)N3c4c(cccc42)C(C)=CC3(C)C)cc1	-11	0	97*	79*
O=C(Cn1ncn2c(cc3ccccc32)c1=O)NCc1ccco1	0	0	-2	28
COc1ccc(CC(=O)N2CCN(c3ccccn3)CC2)cc1OC	-14	0	-4	-1
O=C1c2cccc(OCc3ccc(F)cc3)c2CCN1Cc1ccc(F)cc1	41	0	-5	85*
CCCCn1c2ccccc2c2nnc(SCC(=O)NC3=NN=C(c4ccccc4)CS3)nc21	60*	5	15	17
COc1ccc(NC(=O)c2cc3c(s2)CCC(C)C3)cc1S(=O)(=O)N1CCOCC1 (configuration not stated)	-6	5	24	25
N/C(=N\N=C\c1ccc2c(c1)OCO2)SC1CC(=O)N(c2ccc(C(=O)O)cc2)C1=O (configuration not stated)	-7	8.6*	-3	23
COc1ccc(S(=O)(=O)N(CC(=O)Nc2ccc(S(=O)(=O)N3CCOCC3)cc2)c2ccccc2)cc1	10	2	15	26
CCOCCc1c(O)nc(SCC)[nH]c1=O	/	/	/	-2
CCN(CC)S(=O)(=O)c1ccc(C)c(NC(=O)CSc2ncc(C(F)(F)F)cc2Cl)c1	-5	4	-11	2
SMILES	WT yeast gro inh	RAM network inh	Lmaj promast	CHOP inh
Cc1ccc(SC(C)C(=O)Nc2cccc(N(C)S(C)(=O)=O)c2)cc1 (configuration not stated)	-4	0	49	9
Cc1ccc(S(=O)(=O)NC(CC(=O)N2CCc3ccccc32)c2ccco2)cc1 (configuration not stated)	2	5	17	53
O=C(NCCc1ccccc1)C1CCN(C(=O)c2ccc([N+](=O)[O-])cc2)CC1	-13	3	-3	-5
NS(=O)(=O)c1ccc(CCNCC(=O)NC2CC2)cc1	/	/	/	-3
O=C(O)C1=C[C@@H](c2ccc(Br)cc2)C[C@@H](OCc2ccc(CO)cc2)O1	-27	1	-12	41
O=C(NC(CSCc1ccccc1)C(=O)N/N=C/c1ccc(O)cc1O)c1ccc([N+](=O)[O-])cc1 (configuration not stated)	9	-1	100*	69
COc1ccccc1NC(=O)c1cc(S(=O)(=O)N2CCC3(CC2)OCCO3)ccc1F	-8	9.6*	-5	20
O=[N+]([O-])c1ccc2nnn(O)c2c1	6	1	-7	-2
COc1cccc(OC)c1C(=O)NC(=S)Nc1cc(-c2nc3ccccc3[nH]2)ccc1Cl	23	4	81*	5
CC(CNCc1ccc2c(c1)OCO2)NCc1ccc2c(c1)OCO2 (configuration not stated)	15	-1	93*	85*
CCOc1ccccc1NC(=O)c1ccc(Cl)c(NC(=O)CC(c2ccccc2)c2ccccc2)c1	0	8	70*	1
c1ccc2nc(C3=NCCN3)ccc2c1	/	/	/	-15
Cc1nc2ccccc2c2oc(C(=O)NCC3COc4ccccc4O3)cc12 (configuration not stated)	30	1	0	73*
CC(C)N(CC#CCC(O)(c1ccccc1)c1ccccc1)CCO	-5	0	44	10
O=C(Nn1c(C2CCCCC2)nc2ccccc2c1=O)c1ccc(Cl)c([N+](=O)[O-])c1	82*	3	4	43
Cc1ccc(C(=O)NNC(=O)CCN2C(=O)C3CCCCC3C2=O)cc1 (configuration not stated)	-19	0	-6	5
CC1CCCN(CC(=O)Nc2ccc(S(=O)(=O)N3CCCCCC3)cc2)C1 (configuration not stated)	4	1	84*	42
COCCNC(=O)COC(=O)c1ccc(OCC(=O)Nc2ccccc2OC)c(OC)c1	-16	1	1	26
Cc1cccc(CC2S/C(=N/N=C/c3ccco3)N(c3ccccc3)C2=O)c1 (configuration not stated)	6	11*	-5	11
COc1cccc(C(=O)Nc2nc3ccccc3[nH]2)c1	21	0	29	0
CCNC(=S)N/N=C/c1sc(N2CCCCC2)nc1-c1cccs1	53	6	9	38
COc1ccc(C[C@H]2CN3C(=NC[C@@H]3Cc3ccccc3)N2CCNC(=O)CCC2CCCCC2)cc1	5	1	58*	-5
Cc1cccc(C)c1NC(=S)N1CCC(N(C)CC2CCCO2)CC1 (configuration not stated)	/	1	49	-19
Cc1ccc2nc(SCc3ccc([N+](=O)[O-])cc3)nc(C)c2c1	0	6	-4	75*
Clc1ccc(-c2cc(C3CCNCC3)[nH]n2)cc1	-13	-1	61*	-3
SMILES	WT yeast gro inh	RAM network inh	Lmaj promast	CHOP inh
Cc1ccc(NC(=O)c2cc(N3C(=O)C=CC3=O)ccc2N2CCOCC2)cc1	2	-3	-5	109*
CC(C)(C)NC(=O)Cn1c(=O)oc2cc(S(=O)(=O)N3CCc4ccccc43)ccc21	-9	0	98*	39
Cc1cc(C(=O)Nc2nc(-c3ccccn3)cs2)ccc1[N+](=O)[O-]	62*	0	100*	-20
O=c1[nH]c(=O)n([C@H]2C[C@H](O)[C@@H](CO)O2)cc1F	-5	2	82*	/
CN(C)S(=O)(=O)c1ccc(NCC2COc3ccccc3O2)c([N+](=O)[O-])c1 (configuration not stated)	2	3	-2	22
CCCc1cc(=O)[nH]c(SCC(=O)NC2CCCc3ccccc32)n1 (configuration not stated)	/	/	/	55
